Results on 40 molecules are retold here after PubChem BioAssay (EPA / NIEHS).

Activity calls are given as the source filed them. Rule for the calls: active = hit-call score of the fitted dose curve at least 0.9, where 1 is the maximum; inactive = score below 0.9.

As a reminder, the AC50 is the concentration at which the activity in the assay is half-maximal.

Read-out in this assay: JUN Transcription Factor, JUN (gene 3725)
Kind of assay: LTEA_HepaRG_JUN: Life Technologies and Expression Analysis (LTEA) Assay for JUN Transcription Factor using HepaRG (AID 2283513). Conditions: mRNA level, 48 h; actives raise or lower the signal. As for the experimental part: LTEA_HepaRG is a cell based, multiplexed-readout assay that uses HepaRG, a human liver cell line, with measurements taken at 48 hours after chemical dosing on a 96-well plate.LTEA_HepaRG_JUN is one of 102 assay component(s) measured in the LTEA HepaRG cell culture assay. It is a marker of Cell proliferation, survival, death.Data from the assay component LTEA_HepaRG_JUN was analyzed into 1 endpoint. This assay endpoint, LTEA_HepaRG_JUN, was analyzed with bidirectional fitting relative to DMSO as the negative control and baseline of activity. Using a type of inducible reporter, measures of mRNA induction for gain or loss-of-signal activity can be used to understand regulation of transcription factor activity. To generalize the intended target to other relatable targets, this assay endpoint is annotated to the dna binding intended target family, where the subfamily is basic leucine zipper.
A total of 1060 chemcials from the ToxCast library were tested in eight-point concentration-response experiments. Cell culture and cytotoxicity assays were conducted at Thermo Fisher Scientific's Custom Services facility (Madison, WI). A single lot of human HepaRG cells (Thermo Fisher Scientific, Frederick, MD) was used for the cell culture experiments. 96-well format collagen type I coated plates of human HepaRG cells were prepared using established methods. Briefly, cryopreserved HepaRG cells were thawed, plated at a density of approximately 100,000 cells/well in HepaRG Thaw, Plate, and General Purpose media (HPRG770, Thermo Fisher Scientific), and incubated for 48 hours. 0.5% DMSO was selected as vehicle control to balance the requisite need of DMSO in HepaRG cultures to maintain differentiation (for example, baseline metabolism, proportions of hepatocytes vs. cholangiocytes), while enabling further hepatic receptor pathway activation (for example, PXR and CAR) in response to chemical exposure. 48 hours after plating, the culture medium was replaced with HepaRG Serum-Free Incudtion Media. Cells were exposed to each test chemical in duplicate and maintained in CO2 incubators for another 48 hours. Chemical plates were thawed to room temperature and 200x concentrations of treatment groups were prepared. 8-point conentration-reponse curves were made with the highest exposure at 100 uM, followed by half-log dilutions, all in 0.5% DMSO. Each test plate contained variouse controls, induction positive controls (1mM phenobarbital), cytotoxicity positive controls ([…] aflatoxin B1), vehicle controls (0.5% DMSO), and total lysis controls (0.5% DMSO). Cell morphology images were taken using an Essen IncuCyte FLR automated microscope, with six 96-well plates imaged in about 24 minutes. Images were captured and exported and JPEG files. Spent culture media was transfered to black-well plates for the LDH assay, and remaining media was sorted at -80 C for later use. Cells were treated with RLT buffer and frozen until shipped for gene expression analysis. Total RNA was isolated from the cell suspension in 75 uL of Buffer RLT (Qiagen, Germantown, MD 20874) by Quintiles/Expression Analysis (Durham, NC) using a custom isolation procedure. Total RNA from each plate well was transferred to a preamplification plate. Fluidigm's 96.96 Dynamic ArrayTM (Fluidigm, Amsterdam, the Netherlands) technology was used for gene expression analyses by quantitative reverse transcription polymerase chain reaction (qRT-PCR, performed by Quintiles/Expression Analysis, Durham, NC)89. Standard TaqManTM Assays (Applied Biosystems/ThermoFisher Scientific, Foster City, CA) were used to assess the expression of 93 genes selected based on their selectivity and sensitivity to important hepatic receptors known to be modulated by environmental chemicals; importance in human hepatocyte functionality; and hepatotoxicity. […]
In the case of `CCCCCCCCCCCCCCCS(=O)(=O)Oc1ccccc1`, the molecule was called inactive. `O=C(OCCOCCOC(=O)c1ccccc1)c1ccccc1`: the call was inactive. On to `CC#C[C@]1(O)CC[C@H]2[C@@H]3CCC4=CC(=O)CCC4=C3[C@@H](c3ccc(N(C)C)cc3)C[C@@]21C`, for which the AC50 was 33.7 µM (active). In the case of `Oc1cccc(O)c1`, the molecule was classed as inactive. For the molecule `OC1CCC(C2CCCCC2)CC1` (stereo not given), the call was inactive. On to `CC(=O)CC(C)(C)O`, for which the result was inactive. `Cc1cc(CCN2CCN(c3nsc4ccccc34)CC2)cc2c1NC(=O)CC2(C)C`: the molecule was classed as inactive. `ClC1=C(Cl)C(Cl)(Cl)C(Cl)=C1Cl`: the result was inactive. With `c1ccc2cc3c(ccc4ccccc43)cc2c1`, the result was inactive. For the molecule `Oc1cc2ccccc2c2ccccc12`, the outcome was inactive. The same measure, in the same setting: the same measure for `OC1CCCCC1`: “inactive”.

Turning to `NC(=O)N1C(=O)C(C(=O)c2cc(Cl)cs2)c2cc(F)c(Cl)cc21` (stereo not given), the AC50 was 30.3 µM (active). Consider `CCCCCCCCCCCCN1CCCC1=O`, for which the outcome was inactive.

As to `OCCC(F)(F)C(F)(F)C(F)(F)C(F)(F)C(F)(F)C(F)(F)F`, the outcome was inactive. On to `COCC(C)O` (stereo not given), for which the outcome was inactive. Still for that read-out and setting: then `COc1ccc([N+](=O)[O-])cc1N`, with “inactive”; and `CCC(C)(C)C1CCC(O)CC1` (stereo not given), with “inactive”. In the case of `CC[C@H](C)[C@@H](C(=O)O)n1sc2ccccc2c1=O`, the outcome was inactive. Same read-out and setting: then `Nc1cccc2c(N)cccc12`, with “inactive”. Turning to `CCCCCCCCCCCCc1ccccc1S(=O)(=O)O`, the AC50 was 34.7 µM (active). Turning to `CC(C)(C)CC(C)(C)c1ccc(O)c(-n2nc3ccccc3n2)c1`, the outcome was inactive. Still for that read-out and setting: then `N#C[C@@H]1CC(F)(F)CN1C(=O)CNC1CC2CCC(C1)N2c1ncccn1` (stereo not given in full), with “inactive”; and `CCOC(=O)CC(O)(CC(=O)OCC)C(=O)OCC`, with “inactive”; and `CCc1ccc(CCOc2ccc(CC3SC(=O)NC3=O)cc2)nc1` (stereo not given), with “inactive”. Consider `O=C(O)Cc1cc(I)c(Oc2cc(I)c(O)c(I)c2)c(I)c1`, for which the AC50 is 52.3 µM (active). For `COCC(C)OCC(C)O` (stereo not given), the result was inactive.

Consider `O=[N+]([O-])c1ccc(O)cc1`, for which the molecule was classed as inactive. With `Cc1cc(C)c(O)c(C)c1`, the result was inactive. Regarding `CCc1nn(C2CCCCC2)c2cc(C3(C#N)CCC(C(=O)O)CC3)ccc12` (stereo not given), the molecule was called inactive. Take `CCN(CC)CCNc1ccc(CNC=O)c2sc3ccc(OC)cc3c(=O)c12`: the AC50 is 79 µM (active).

As for `CC(C)(C)c1ccc(O)c(C(C)(C)C)c1`, the result was inactive. For `CN1CCC[C@H]1c1cccnc1`, the outcome was inactive. For `CCC(=C(c1ccc(O)cc1)c1ccc(OCCN(C)C)cc1)c1ccccc1`, the AC50 was 89.3 µM (active).

As to `O=C(O)c1ccccc1C(c1ccc(O)cc1)c1ccc(O)cc1`, the molecule was called inactive. As to `CC[C@H](c1ccc(O)cc1)[C@@H](CC)c1ccc(O)cc1`, the concentration at half-maximal activity (AC50) is 96.5 µM (active). Regarding `CCCOC(=O)c1ccc(O)cc1`, the result was inactive. As to `CC1=C(/C=C/C(C)=C/C=C/C(C)=C/C(=O)O)C(C)(C)CCC1`, the call was inactive.

Turning to `CN(C)C=O`, the molecule was called inactive. Turning to `Cc1oc(-c2ccccc2)nc1CCOc1ccc(C[C@H](Nc2ccccc2C(=O)c2ccccc2)C(=O)O)cc1`, the AC50 is 16.5 µM (active). On to `CN1CCN(c2ccccc2/C=C2\SCCN(c3ccc(Cl)c(Cl)c3)C2=O)CC1`, for which the AC50 was 75.5 µM (active).
